Measured values as given in PubChem BioAssay AID485346 (Sanford-Burnham Center for Chemical Genomics, 2010).
Hit rate of the full screen: of about 330,000 compounds, about 10,000 (3%) were called active. The entries come from a sample that favours actives as a whole. A number with no mark means an inactive call.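 The calls were made as follows: active = inhibition of at least 50% at 8 µM in the primary screen; inactive = the rest.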

biological target: Protein Mdm4 (Homo sapiens) + E3 ubiquitin-protein ligase Mdm2 (Homo sapiens) (UniProt O15151+Q00987); assay: disruptors of Mdm2/MdmX RING complex – cell-based, luminescence, split luciferase, SaOS-2, uHTS, primary screen (AID 485346); details: SaOS-2 split-luciferase Mdm2/MdmX complementation, at 8 µM, stronger effect = higher value
Sequence (O15151 whole entry, looked up): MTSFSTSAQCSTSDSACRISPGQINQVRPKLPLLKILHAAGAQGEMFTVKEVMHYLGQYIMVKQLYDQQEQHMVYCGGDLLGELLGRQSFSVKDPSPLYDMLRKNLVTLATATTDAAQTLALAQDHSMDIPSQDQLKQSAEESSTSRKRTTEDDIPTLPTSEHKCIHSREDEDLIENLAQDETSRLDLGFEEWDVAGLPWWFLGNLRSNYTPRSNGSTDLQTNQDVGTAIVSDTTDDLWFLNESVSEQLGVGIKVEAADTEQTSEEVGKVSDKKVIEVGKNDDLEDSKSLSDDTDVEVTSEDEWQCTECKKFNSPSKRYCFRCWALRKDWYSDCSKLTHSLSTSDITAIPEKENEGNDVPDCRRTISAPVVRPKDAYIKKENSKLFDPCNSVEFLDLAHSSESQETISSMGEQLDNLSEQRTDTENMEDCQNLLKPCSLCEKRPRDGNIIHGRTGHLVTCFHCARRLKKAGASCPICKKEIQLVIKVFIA
Sequence (Q00987 whole entry, looked up): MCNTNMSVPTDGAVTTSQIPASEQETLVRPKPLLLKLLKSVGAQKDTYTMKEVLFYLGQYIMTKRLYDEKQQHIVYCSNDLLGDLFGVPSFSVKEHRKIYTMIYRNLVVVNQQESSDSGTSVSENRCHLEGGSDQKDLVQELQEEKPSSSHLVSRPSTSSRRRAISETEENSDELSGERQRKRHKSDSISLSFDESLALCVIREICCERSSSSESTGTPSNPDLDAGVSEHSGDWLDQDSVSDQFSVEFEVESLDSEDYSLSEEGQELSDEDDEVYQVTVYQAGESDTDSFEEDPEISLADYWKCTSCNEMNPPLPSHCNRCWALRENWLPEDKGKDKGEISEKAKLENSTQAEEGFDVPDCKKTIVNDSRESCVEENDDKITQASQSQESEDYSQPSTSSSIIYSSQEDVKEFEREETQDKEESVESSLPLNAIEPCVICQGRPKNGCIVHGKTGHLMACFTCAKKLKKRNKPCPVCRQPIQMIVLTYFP

| SMILES | inhibition |
| --- | --- |
| CSc1nsc(NC(=O)Nc2ccccc2)n1 | -31.4% |
| CCCCOC(=O)c1ccc(N2C(=O)CC(N3CCN(C/C=C/c4ccccc4)CC3)C2=O)cc1 (configuration not stated) | 25.8% |
| O=C(Nc1cccnc1)c1noc2c1CCCCC2 | 3.42% |
| Cc1nc(N2CCN(c3ccccn3)CC2)c2c(C)c(C(=O)Nc3ccc(F)cc3)sc2n1 | 35.2% |
| CN(C)c1nc2n(c(=O)n1)CCO2 | -0.85% |
| Oc1c(Cl)cc(Cl)c(Cl)c1Cc1c(O)c(Cl)cc(Cl)c1Cl | 95% (active) |
| CN1CCN(c2ccc(S(=O)(=O)N3CCCCC3)cc2NC(=O)Cc2ccccc2F)CC1 | 9.14% |
| COC(=O)c1sccc1NC(=O)COc1ccc(Cl)cc1 | -7.02% |
| O=C(C1CC(=O)N(C2CCCC2)C1)N1CCN(c2cccc(C(F)(F)F)c2)CC1 (configuration not stated) | 4.03% |
| C=CCNc1cnn(-c2ccc(C)cc2)c(=O)c1Cl | -8.88% |
| CCCC(=O)Nc1nc2ccc(NC(=O)c3cccnc3)cc2s1 | 56.4% (active) |
| Cc1ccc(N=C2NC(=O)/C(=C/C=C/c3ccco3)S2)cc1C | 7.92% |
| O=C1CSC(c2ccc(Cl)cc2)N1 (configuration not stated) | -16.7% |
| CN(C)CCCSc1ccccc1NC(=O)/C=C/c1ccccc1 | -28.9% |
| CCN(C(=O)COC(=O)CCC(=O)c1cccs1)C1CCCCC1 | 18.7% |
| N#Cc1ncc(C(F)(F)F)cc1Oc1cccnc1 | -4.54% |
| Cc1ccc(C(=O)NNC(=O)c2cc3cc4ccccc4nc3s2)cc1 | 55.3% (active) |
| CCOn1c(=O)c(=O)n(O)c2ccccc21 | 3.67% |
| O=C(CC1SC(N2CCCC2)=NC1=O)Nc1ccc(C(=O)NCCc2ccc(F)cc2)cc1 (configuration not stated) | 33.7% |
| CC(C)Oc1c(Br)cc(Br)cc1/C=N/NC(N)=S | 57.4% (active) |
| COc1cccc(NC(=O)N2CCC(NC(=O)C(Cc3cccc(C)c3)NC(C)=O)CC2)c1 (configuration not stated) | 2.34% |
| CNC(=O)C1CC(=O)N(c2ccc(OCC(=O)Nc3ccccc3C)cc2)C1 (configuration not stated) | 10.1% |

| SMILES | inhibition |
| --- | --- |
| O=C(Nc1ccncc1)c1ccc(Cl)c([N+](=O)[O-])c1 | 6.79% |
| O=C(CCNS(=O)(=O)c1ccc(Br)cc1)NCC1CCCO1 (configuration not stated) | -4.62% |
| Cc1ccc(Nc2nc(N3CCOCC3)nc(N3CCOCC3)n2)cc1Cl | 48.2% |
| Nc1nonc1-n1nnc(C(=O)N/N=C/c2ccccc2O)c1CN1CCCC1 | 52.8% (active) |
| COc1ccc(C(=O)OCC(=O)NCC2CCCO2)cc1[N+](=O)[O-] (configuration not stated) | -2.37% |
| Cc1nc2ccccc2nc(C)c1=NOCc1ccc(Cl)cc1Cl | 22.9% |
| COc1ccc(S(=O)(=O)Nc2ccc3cn[nH]c3c2)cc1[N+](=O)[O-] | 0.751% |
| COc1ccc(C#Cc2c(-c3ccc(OC)cc3)oc3ccc(-c4ccc5c(c4)OCO5)cc23)cc1 | -2.23% |
| O=C(Nc1ccc(-c2csc(Nc3cccc(C(F)(F)F)c3)n2)cc1)c1cccc(C(F)(F)F)c1 | 69.4% (active) |
| COc1ccc([C@H]2CC(=O)C=C(c3ccc(OC(F)(F)F)cc3)C2)cc1OC | -6.36% |
| COc1ccc(NS(=O)(=O)c2cc(NC(=O)COc3ccccc3F)ccc2OC)cc1 | 14.4% |
| Cc1cc(C)c(C#N)c(SCC(=O)Nc2ccccc2)n1 | -38.3% |
| C=CCOc1ccc(/C=C/C(=O)OC(C)C(=O)Nc2ccc(NC(C)=O)cc2)cc1 (configuration not stated) | 4.16% |
| Cc1c(Cl)c([N+](=O)[O-])nn1Cc1ccc(C(=O)N/N=C\c2cc(Cl)ccc2O)o1 | 68.9% (active) |
| NS(=O)(=O)c1ccc(N2C(=O)C3C4CC(C(Br)C4Br)C3C2=O)cc1 (configuration not stated) | -13.2% |
| Cc1nc2ccccc2nc(=O)c1NNc1ccc([N+](=O)[O-])cc1 | -2.46% |
| CC(C)(C)n1ncc2c(=O)n(Cc3c(Cl)cccc3Br)cnc21 | 10.5% |
| COc1ccc2c(c1)c1nc3n(c(=O)c1n2CC(=O)Nc1ccccc1)CCS3 | 41.9% |
| Cc1cccc(Nc2nc(NCCO)nc(N3CCCC3)n2)c1 | -22.4% |
| O=C(Nc1cccc2c1CCCC2)c1ccc(F)cc1 | 11.9% |
| CCc1ccc(NC(=O)C(C)OC(=O)/C=C/c2cccc([N+](=O)[O-])c2)cc1 (configuration not stated) | -11% |
| Cc1ccc(-c2csc(NC(=O)Cn3[nH]c(=O)c4ccccc4c3=O)n2)cc1 | 31.2% |

| SMILES | inhibition |
| --- | --- |
| O=[N+]([O-])c1ccccc1S(=O)(=O)Nc1cccc2cccnc12 | 94.5% (active) |
| COc1cccc(NC(=O)c2cc(S(=O)(=O)N3CCc4ccccc43)cn2C)c1 | 32% |
| Nc1cccc2c1C(=O)N(Cc1nnc(-c3ccccc3Br)o1)C2=O | 2.07% |
| CCOC(=O)/C=c1\s/c(=C\c2ccc(C#N)cc2)c(=O)n1CC(=O)Nc1cccc(C)c1C | 78% (active) |
| COc1cc(OC)c(C(=O)NNC(=O)c2ccccc2-n2cccc2)cc1OC | 12.8% |
| CCN(CC)c1ccc(/C=N/Nc2nc(C)cc(C)n2)c(O)c1 | 72.9% (active) |
| CCCCN(C)CCNC(=O)CSCc1ccc(C)cc1 | 7.69% |
| O=C(Nc1nc(-c2cccnc2)cs1)c1ccccc1F | -52.4% |
| Cc1ccc(-n2ncc3c2CCCC3NC(=O)c2cnccn2)cc1C (configuration not stated) | 9.66% |
| CCOc1ccc2nc(Cl)c(C3CC(c4ccccc4)=NN3C(=O)c3cccs3)cc2c1 (configuration not stated) | 95% (active) |
| CC(=O)c1ccc(Oc2cc(C)nc(-n3nc(C)cc3C)n2)cc1 | 59.2% (active) |
| Cn1cc(S(=O)(=O)NC(c2ccccc2)c2ccccc2)c(=O)n(C)c1=O | 7.36% |
| COc1ccc(CNC2CCCCC2)cc1 | 7.1% |
| C[C@@H]1CN([C@@H](C)CO)C(=O)c2cccc(NS(=O)(=O)c3ccc(F)cc3)c2O[C@H]1CN(C)C(=O)NC1CCCCC1 | -2.62% |
| Cc1ccc(NC(=O)CSc2cccc3cccnc23)c(C)c1 | 28.1% |
| Cc1cccn2c(=O)c3cc(C(=O)NCCN4CCOCC4)c(=N)n(Cc4cccnc4)c3nc12 | 52.7% (active) |
| C=CCOc1ccc(/C=C2\SC(=S)N(CCC(=O)O)C2=O)cc1 | 42% |
| N=c1n(CCc2ccccc2)c2ccccc2n1Cc1ccccc1F | 64.2% (active) |
| O=C(Nc1ccc(N2C(=O)c3cccc4cccc(c34)C2=O)cc1)c1ccc(N2CCCCC2)c([N+](=O)[O-])c1 | -6.66% |
| CN1CCN(S(=O)(=O)c2ccc(N3CCN(c4ccccc4O)CC3)c([N+](=O)[O-])c2)CC1 | 2.63% |
| Cc1cc(C)nc(SCC(=O)c2ccc(Cl)cc2)n1 | 9.88% |
| C[C@@H]1C(c2ccc(F)cc2)=NN(c2ccc(Br)cc2)[C@H]1C(=O)N1CCOC1=O | 9.83% |

| SMILES | inhibition |
| --- | --- |
| CCCCn1nc(C(=O)Nc2cccc(C(=O)NC3CC3)c2)c2ccccc2c1=O | -19.3% |
| CCN(C(=O)COC(=O)c1c(NC(C)=O)sc(C)c1C)C1CCS(=O)(=O)C1 (configuration not stated) | 13.7% |
| O=C(NCc1ccc2c(c1)OCO2)c1c(O)nc2sccn2c1=O | 16.7% |
| Cn1cc(/C=C/c2nc3ccccc3c(=O)n2-c2cccc([N+](=O)[O-])c2)c2ccccc21 | 72.2% (active) |
| CCCCn1c(=S)[nH]c2cc(S(=O)(=O)N3CCCCC3)ccc21 | -7.07% |
| CC(=O)Nc1ccc(NC(=O)C2CCCN(S(=O)(=O)c3ccc(Cl)cc3)C2)cc1 (configuration not stated) | 55.6% (active) |
| O=C(COC(=O)c1cnccn1)Nc1ccc(Cl)cc1C(F)(F)F | -11.4% |
| COC(=O)c1ccc(Oc2nc(NC(C)C)nc(SC)n2)cc1 | 22.5% |
| CN(C)CCn1c2c(c(SCC(=O)Nc3ccccc3C(F)(F)F)nc1=O)CCCC2 | 18.8% |
| CCOc1ccccc1NS(=O)(=O)c1cc2c3c(c1)C(C)C(=O)N3CCC2 (configuration not stated) | 14.9% |
| Cc1ccc(Cn2nnc3c(=O)n(CC(=O)N4CCCCC4)cnc32)cc1 | 8.92% |
| COc1cc2c(cc1NC(=O)COC(=O)/C=C/c1ccccc1)oc1ccccc12 | 51.9% (active) |
| Cn1nc(-c2ccccc2)c(CO)c1Sc1ccccc1 | 8.85% |
| COc1ccc(C(=O)OCC(=O)N2CC(=O)Nc3ccccc32)cc1Br | -3.51% |
| CCSC1=NCCN1S(=O)(=O)c1ccc(F)cc1 | -0.662% |
| CCOc1ccccc1N1CCN(C(=O)COc2ccc3c(C)cc(=O)oc3c2)CC1 | 18.6% |
| O=C(COC(=O)C1CC2C=CC1C2)Nc1ccccc1 (configuration not stated) | -11.4% |
| COc1cc2[nH]c(=S)n(Cc3ccc(C)o3)c(=O)c2cc1OC | 2.31% |
| COc1ccc(CNc2nnnn2C)cc1 | -2.21% |
| COc1ccc(C/C(C)=N/NC(=O)c2ccncc2)cc1 | -14.9% |
| O=C(NCCCN1CCOCC1)c1cnn2c(-c3ccccc3)cc(-c3ccccc3)nc12 | 37.7% |
